# A selection follows.
# aSyn 5UTR act = Activators via SNCA 5'UTR binding, MLPCN; AID 1814, 2009; 300,000 compounds, 7.1% hits; activity score, % (tested at 7.5 µM), hits read low; alpha-synuclein 5'UTR reporter, activators screen; in the data active means activity score below about -60%
# The depositor's hits bear a star.
SMILES,aSyn 5UTR act
Cc1cc(O)cc(O)c1-c1onc(C(F)(F)F)c1-c1cscn1,-78.5*
COc1ccc(C(=O)Nc2cccc(C(=O)N/N=C/c3ccc(OC)cc3OC)c2)cc1,83.2
CCN(C(=O)c1ccco1)c1nnc(-c2ccc(OC)cc2)s1,-135.4*
Cc1ccc(NC(=O)Nc2ncccc2C)cc1,-162.9*
O=[N+]([O-])c1ccc(N/N=C2\CC3CC=CC23)cc1 (stereo not given),-99.8*
CC(C)(O)c1cc(=O)sc2nc3ccccc3n12,-102.9*
O=C(NC1=NCCS1)c1sc2ccccc2c1Cl,-166.2*
CCCC(=O)N1CCN(c2nc3ccc(Cl)cc3s2)CC1,-139.0*
O=C(Nc1ccc(-c2cn3ccccc3n2)cc1)c1cccs1,-128.7*
CC(/C=N/NC(=O)Cc1cccs1)=C\c1ccco1,-98.2*
CCOC(=O)c1cnc2c(ccc3ccccc32)c1Cl,-87.4*
COc1ccc(C2C(C#N)=C(N)Nc3nc4ccccc4n32)cc1 (stereo not given),-179.4*
CCCCC(=O)N/N=C(C)/C=C/c1ccccc1F,-75.6*
CCSc1ncc(/C=N/Nc2ccccc2)n1C,-109.0*
COc1ccc(C(=O)NC(=S)Nc2ccccc2F)cc1,-198.8*
CCc1cc2c(=O)c(-c3nc4ccccc4[nH]3)coc2cc1OC(=O)N1CCOCC1,-75.3*
Cc1[nH]n(-c2ccc([N+](=O)[O-])cc2)c(=O)c1C=NCC1CCCO1 (stereo not given),-88.0*
Cc1nn(-c2ccccc2)c(Cl)c1/C=C/C(=O)c1ccccc1,-106.6*
c1ccc2sc(NC3=NCN(CC4CCCO4)CN3)nc2c1 (stereo not given),-85.8*
NC(=O)C1CCCN(C(=S)Nc2cccc3ccccc23)C1 (stereo not given),-90.5*
O=c1[nH]c(-c2ccccc2)nc2sc(-c3ccccc3)cc12,-235.3*
O=C(NCc1cccs1)C(=O)c1c[nH]c2ccccc12,-122.7*
COc1cccc(C(=O)O/N=C(\N)c2ccc(C)cc2)c1,-211.2*
CCCNC1=C(N(C(C)=O)c2cccc(F)c2)C(=O)c2ccccc2C1=O,91.7
O=C(CCNc1cc(Cl)cc(Cl)c1)c1cccs1,-93.5*
SMILES,aSyn 5UTR act
COc1cccc(NC(=O)c2ccc3c(c2)CCN3S(C)(=O)=O)c1,-118.3*
COc1ccc(C(=O)Nc2cccc(-c3nnc(-c4ccco4)o3)c2)cc1,-92.6*
O=C(NC1=NCCS1)c1sc2cc(Cl)cc(Cl)c2c1Cl,-63.8*
COc1cccc(Cn2c(-c3nonc3N)nc3ccccc32)c1,95.8
O=C(/C=C/c1cccs1)Nc1ccc([N+](=O)[O-])cc1,-146.6*
COc1ccc(CNS(=O)(=O)c2cc3c(cc2C)N(C)CCO3)cc1,-65.0*
COc1ccc(C(=O)Nc2ccc(S(=O)(=O)N(C)c3ccccc3)cc2)cc1,-73.6*
C/C(=C\C(=O)c1ccccc1)NCc1ccc(F)cc1,-64.2*
C/C(=N\NC(=O)CN1CCCCC1)c1cccc([N+](=O)[O-])c1,-93.1*
C/C(=N/NC(=O)c1cccc(N2CCCC2=O)c1)c1ccncc1,-166.1*
CCN(CC)CCCNC(=O)c1cc2c(=O)n(CC)c3ccccc3c2s1,-107.5*
CNC(=O)c1sc(-c2ccc(Cl)cc2)nc1C,-187.3*
Cc1ccc(N2CN=C(c3ccccc3)NC2=S)cc1,-113.4*
COc1cccc(/C=N/NC(=O)c2cc3cc([N+](=O)[O-])ccc3s2)c1O,107.0
O=C(c1cc2ccccc2o1)c1cccs1,-134.4*
O=C1NCCN/C1=C\C(=O)c1cccc(Br)c1,-61.8*
Cc1cc(C)nc(Nc2nc3ccccc3o2)n1,-70.0*
COc1ccc(NC(=O)c2ccc3ccccc3c2)cc1,-92.0*
Cc1nnc(SCc2ccc(F)cc2Cl)s1,-80.6*
COc1ccc(-c2nn(-c3ccccc3)cc2/C=N/NS(=O)(=O)c2ccccc2)cc1,-62.4*
CCCCc1c(O)nc(SCC(=O)c2ccccc2)[nH]c1=O,-87.1*
O=C(Nc1ccccc1)c1ccc(-c2ccc([N+](=O)[O-])cc2)o1,-97.9*
Cc1nc(C)c(-c2ccc(SCc3ccccc3C)nn2)s1,-97.5*
Cc1ccc(NC(=O)O/N=C/c2ccc(F)cc2)cc1,-131.4*
CC(C)(C)C1CCc2nc(NC(=O)Cc3cn4ccsc4n3)sc2C1 (stereo not given),-65.6*
SMILES,aSyn 5UTR act
COc1cc(/C=N/O)ccc1OCc1ccc(Cl)cc1,-97.3*
COc1ccc(/C=N/Nc2cc(C)nc3ccc(Br)cc23)cc1,99.9
CC1=NNC(=O)/C1=C\c1cn(-c2ccccc2)nc1-c1ccc(Cl)cc1,98.4
c1ccc(-c2nc3ccccc3s2)nc1,-86.9*
Cc1ccc(NC(=O)C2CC3CCC2C3)c(Br)c1 (stereo not given),-110.2*
COC(=O)c1sccc1NC(=O)c1ccc(C(C)C)cc1,-86.5*
C/C(=N\NC(=O)c1sccc1C)c1cccnc1,-200.3*
COn1c(-c2ccc(Cl)cc2)nc2ncccc21,-106.6*
Cc1ccc(C(=O)Nc2cc3ccccc3oc2=O)cc1,111.1
COc1ccc(C(=O)NC(=O)Nc2cc(C)ccn2)cc1,72.0
CC1CCCC(NC(=O)c2ccc3c(c2)OCO3)C1C (stereo not given),-65.2*
O=C(NNC(=O)c1cccc2ccccc12)c1ccc2c(c1)OCO2,-93.8*
Cc1nn(-c2ccc(F)cc2)c2sc(C(=O)N3CCCCCC3)cc12,-83.7*
CCOC(=O)c1c(C)[nH]c(C(=O)OCc2ccc(F)cc2)c1C,-170.0*
O=C(Nc1ccc(Br)cc1)c1cnccn1,-93.6*
O=[N+]([O-])c1cccc(N/N=C/c2ccc(N3CCOCC3)cc2)c1,-225.0*
O=C1NC(=Nc2ccccc2)S/C1=C/c1cccs1,-117.3*
O=C(CCCN1C(=O)S/C(=C\c2ccccc2)C1=O)NNC(=O)c1ccccc1O,83.4
O=C1c2ccccc2C(=O)c2cc(NC(=O)C3CC3)ccc21,-160.9*
c1ccc(Nc2ccccc2Nc2ccccn2)nc1,-63.0*
COc1cc(-c2cc(C(=O)Nc3nc4ccccc4s3)c3ccccc3n2)cc(OC)c1OC,-65.3*
O=C(CCc1ccccc1)Nc1ccc(Cl)cn1,-313.6*
CC(NC(=O)Nc1ccc(Br)cc1)C(C)(C)C (stereo not given),-77.2*
S=C(c1ccc(-c2cccc(Cl)c2)o1)N1CCOCC1,-144.3*
Cc1cc(C(=O)COc2ccccc2C(N)=O)c(C)n1C1CC1,-76.2*
SMILES,aSyn 5UTR act
O=C(NN=C1CCCC1)c1ccn[nH]1,-76.5*
O=C(Nc1cc(Cl)cc(Cl)c1)c1cccc(OC(F)F)c1,-97.7*
COC(=O)N/N=C\c1ccc(-c2cc(Cl)c(Cl)cc2Cl)o1,54.5
COc1ccc(CNC(=O)CSc2ccsc2[N+](=O)[O-])cc1,-117.3*
Cc1noc(C)c1COc1ccc(C(=O)Nc2ncccc2O)cc1,-66.6*
O=C(Nc1cc(S(=O)(=O)N2CCCCC2)ccc1Cl)c1ccccc1NS(=O)(=O)c1ccc(F)cc1,62.7
O=C(COC(=O)c1ccccc1Cl)NCCC1=CCCCC1,-79.4*
Brc1cc(Br)c2nc(-c3cccs3)ccc2c1,-156.9*
CC1SCC(=NOCc2ccccc2)CS1 (stereo not given),-88.5*
C[C@H](NC(=O)[C@@H]1Cc2ccccc2CN1)C(=O)Nc1ccc2c(c1)OCCO2,-64.7*

# Screens from PubChem.
